# Records with an inconclusive call do not appear. Entries that show only a call come without a potency. Values without a mark were called inactive. Active and inactive are the calls of the source. Calls follow the shape of the dose curve; as a rule, active = well fitted curve in the direction sought with a large enough effect; inconclusive = small, poorly fitted or top-dose-only effect, or another doubt; inactive = no such curve, though single readings can be large; an effect the other way counts as inactive or inconclusive. Where a SMILES comes first, the peptide text is derived from it. The star is where a group is joined. AFC = O=c1cc(C(F)(F)F)c2ccc(N*)cc2o1
# Target: Calcium and integrin-binding protein 1 (Homo sapiens) (UniProt Q99828)
# Sequence (Q99828 whole entry, looked up): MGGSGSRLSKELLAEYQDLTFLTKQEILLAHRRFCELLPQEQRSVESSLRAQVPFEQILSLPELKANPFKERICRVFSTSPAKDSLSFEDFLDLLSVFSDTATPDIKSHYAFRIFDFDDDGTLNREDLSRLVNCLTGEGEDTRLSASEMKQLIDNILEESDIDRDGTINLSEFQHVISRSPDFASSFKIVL
# Assay: Confirmatory qHTS for Identification of Calcium Integrin Binding Protein 1 (CIB1) Competitor (AID 1508617); also: nearly all actives have a fitted effect of over 65% in size; also: potency is read from the fitted curve at half-maximal effect
# Settings: CIB1 binding competition assay, biochemical qHTS; series mostly up to 114 µM
# Summary of the method: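 Compounds at up to 114 uM final met 1 uM GST-tagged CIB1 for 15 min at room temperature (HEPES pH 7.4, 5 mM CaCl2). FITC-labelled alphaIIb peptide, 100 nM, added; polarization read after 15 min more.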
row,Structure (SMILES),Potency
1,CC[C@@H](c1ccc(F)c(F)c1)n1c(C(=O)OC)c(-c2ccno2)[nH]c1=S,inactive
2,CC(=O)c1c(O)cc2c(c1C)C(=O)CC(O)C2 (stereo not drawn),inactive
3,OC[C@H]1O[C@@H](Oc2ccc(O)c3cccc(O)c23)[C@H](O)[C@@H](O)[C@@H]1O,11.2 µM (active)
4,CC(=O)c1c(O)cc2cccc3c2c1CC(C)(O)O3 (stereo not drawn),39.8 µM (active)

# Target: Calcium and integrin-binding protein 1 (Homo sapiens) (UniProt Q99828)
# Assay: Primary qHTS for Identification of Calcium Integrin Binding Protein 1 (CIB1) Competitor (AID 1508620);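 also: GST tagged CIB1 binding a fluorescein labelled alphaIIb integrin peptide tracer; top concentration of the series differs between compounds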
# Settings: CIB1-GST / FITC-alphaIIb peptide fluorescence polarization; series mostly up to 57.7 µM
# Summary of the method: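 CIB1-GST (1 uM final) and compound incubated 15 min at room temperature before adding FITC-alphaIIb peptide tracer (100 nM final). Competition for binding read by fluorescence polarization (ex 480, em 540) after another 15 min at room temperature.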
Structure (SMILES),Potency,"activity change, negative = inhibition"
CN1C(=O)c2ccccc2NC(=O)[C@]12O[C@@H]2c1cccc(O)c1,inactive,
C=C1C[C@]23C[C@H]1CC[C@H]2[C@]1(C)CCC[C@@]2(CO)C(=O)O[C@H]([C@H]21)[C@@H]3O,inactive,
C=CC(C)(C)C12CC3C(=O)NC(Cc4cnc[nH]4)C(=O)N3C1Nc1ccccc12 (stereo not drawn),inactive,
CC(C)C1=CC2=CCC3[C@](C)(CCC[C@@]3(C)C(=O)O)C2CC1O (stereo partly drawn),inactive,
CC1(C)O[C@]23C[C@H]1C[C@H](OC(=O)c1ccoc1)[C@]2(C)[C@@H](OC(=O)c1ccoc1)CCC3(C)O (stereo partly drawn),inactive,
CC1=C(CC(=O)O)c2cc(F)ccc2C1=Cc1ccc(S(C)(=O)=O)cc1,inactive,
CCC(NC(=O)CC(NC(=O)C(CO)NC(=O)C(CC)NC(=O)c1ccc[nH]1)c1ccccc1)C(=O)O (stereo not drawn),inactive,
COc1cccc(-n2nc(C(=O)O)cc2-c2ccc(C3CCCCC3)c(Cl)c2)c1,inactive,
Cc1nnc(C(C)C)n1C1CC2CCC(C1)N2CC[C@H](NC(=O)C1CCC(F)(F)CC1)c1ccccc1 (stereo partly drawn),inactive,
COc1cc(C2OCC3C(c4ccc(OC5OC(CO)C(O)C(O)C5O)c(OC)c4)OCC23)ccc1O (stereo not drawn),inactive,
COc1cc(C(C)=O)ccc1O[C@@H]1O[C@H](CO[C@@H]2O[C@@H](C)[C@H](O)[C@@H](O)[C@H]2O)[C@@H](O)[C@H](O)[C@H]1O,inactive,
CC(/C=C/C1(O)C2(C)COC1(C)CC(=O)C2)O[C@@H]1O[C@H](CO)[C@@H](O)[C@H](O)[C@H]1O (stereo partly drawn),inactive,
O=C(CCO[C@@H]1O[C@H](CO)[C@@H](O)[C@H](O)[C@H]1O)c1ccc(O)cc1,inactive,
C=C1C[C@@]23CC[C@@H]4[C@](C)(C(=O)O)CCC[C@@]4(C)C2=CC[C@H]1C3,inactive,
C=C[C@H]1[C@H](O[C@@H]2O[C@H](CO)[C@@H](O)[C@H](O)[C@H]2O)OC=C(C(=O)OC)[C@H]1C[C@@H]1N[C@H](C(=O)O)Cc2c1[nH]c1ccccc21,inactive,
CN1Cc2c(N)cccc2C(c2ccccc2)C1 (stereo not drawn),inactive,
CC1=C2[C@@H]([C@H](C)CC[C@H]2/C=C(\C)C(=O)O)[C@H](O)C1,inactive,
CC(C)(O)C1=CCC23COC(C2)C(O)(C(=O)O)CCC13 (stereo not drawn),inactive,
C=C1CC23CCC4[C@@](C)(CCC[C@@]4(C)C(=O)O)C2CCC1C3 (stereo partly drawn),inactive,
CC1CCC2C(C)(C)C(O)CCC2(C)C12Cc1c(O)cc3c(c1O2)CN(C(CCC(N)=O)C(=O)O)C3=O (stereo not drawn),inactive,
CC1(C)OC(=O)C(OCC2CC2)=C1c1ccc(S(C)(=O)=O)cc1,inactive,
COc1ccc(/C=C/C(=O)O[C@@H]2[C@@H](O)[C@H](C)O[C@@H](OC3C4C=COC(O[C@@H]5O[C@H](CO)[C@@H](O)[C@H](O)[C@H]5O)C4C4(CO)OC34)[C@@H]2O)cc1OC (stereo partly drawn),inactive,
CCCn1cnc2c(NCc3ccccc3)nc(N[C@H](CC)CO)nc21,inactive,
C/C=C/C=C/C(CC(=O)O)Nc1ccc(C=O)cc1 (stereo not drawn),inactive,
Cc1nc2c(-c3cnc(N)nc3)nc(N3CCOCC3)nc2n1C(C)C,inactive,
CC(=O)OC(C)OC(=O)C(C)c1ccc(-c2ccccc2)c(F)c1 (stereo not drawn),inactive,
CC(=O)N[C@@H](CC(C)C)C(=O)N[C@@H](CCC(=O)O)C(=O)N[C@@H](CCC(=O)O)C(=O)N[C@@H](CC(=O)O)C(=O)Nc1ccc2c(C(F)(F)F)cc(=O)oc2c1 (Ac-LEED-{AFC}),inactive,
C=CC(C)(O)CC/C=C(/C)C(=O)OC1C(OC2OCC(OC3OC(CO)C(O)C(O)C3O)C(OC3OCC(O)C(OC4OC(C)C(O)C(O)C4O)C3O)C2O)COC(OC(=O)C23CCC(C)(C)CC2C2=CCC4C5(C)CCC(OC6OC(CO)C(OC7OC(CO)C(O)C(OC8OCC(O)C(O)C8O)C7O)C(O)C6O)C(C)(C)C5CCC4(C)C2(C)CC3O)C1O (stereo not drawn),,-3% [at 12.4 µM]
COC(=O)C1=CO[C@@H](O[C@@H]2O[C@H](CO[C@@H]3O[C@H](COC(=O)/C=C/c4ccc(O)cc4)[C@@H](O)[C@H](O)[C@H]3O)[C@@H](O)[C@H](O)[C@H]2O)[C@@H]2C(CO)=CC[C@H]12,inactive,

# From PubChem BioAssay (NCATS)
